In publication PMC11062922 (Nature Chemical Biology, 2023) one finds potency estimated from few doses data, which are given here for four molecules.

Set-up in all cases: species or system human, MV4-11 + K-562 + COLO205 + SK-N-BE2 + OVCAR-8
In assay [1] the test system is ACVR1B. The settings on record: read-out: apparent Kd, n = 1.
Assay [2] deals with CDK7. The settings on record: read-out: apparent Kd; compound concentrations:100 nM and 1000 nM (sheet 'Samples'); n = 1.
Assay [3] concerns CSNK1D. The settings on record: read-out: apparent Kd, n = 1.
Assay [4] deals with GAK. The settings on record: read-out: apparent Kd, n = 1.
Assay [5] deals with NQO2. The settings on record: read-out: apparent Kd; compound concentrations:100 nM and 1000 nM (sheet 'Samples'); n = 1.
Assay [6] concerns PRKD2. The settings on record: read-out: apparent Kd; compound concentrations:100 nM and 1000 nM (sheet 'Samples'); n = 1.
Assay [7] concerns PRKD3. The settings on record: read-out: apparent Kd; compound concentrations:100 nM and 1000 nM (sheet 'Samples'); n = 1.
In assay [8] the test system is TGFBR1. The settings on record: read-out: apparent Kd, n = 1.
For assay [9], the system named is TGFBR2. As to conditions: read-out: apparent Kd; compound concentrations:100 nM and 1000 nM (sheet 'Samples'); n = 1.
In assay [10] the test system is TNIK. The settings on record: read-out: apparent Kd; compound concentrations:100 nM and 1000 nM (sheet 'Samples'); n = 1.
In assay [11] the test system is TNK1. As to conditions: read-out: apparent Kd; compound concentrations:100 nM and 1000 nM (sheet 'Samples'); n = 1.
Assay [12] concerns ACVR1. The settings on record: read-out: apparent Kd; compound concentrations: 100 nM and 1000 nM (sheet 'Samples'), CATDS: 0.106513578189519; n = 1.
Assay [13] deals with ACVR2B. As to conditions: read-out: apparent Kd, compound concentrations: 100 nM and 1000 nM (sheet 'Samples'), n = 1.
Assay [14] relates to ADCK3. As to conditions: read-out: apparent Kd, compound concentrations: 100 nM and 1000 nM (sheet 'Samples'), n = 1.
Assay [15] deals with RET. The settings on record: read-out: apparent Kd, compound concentrations: 100 nM and 1000 nM (sheet 'Samples'), n = 1.
The subject of assay [16] is RIPK2. As to conditions: read-out: apparent Kd, compound concentrations: 100 nM and 1000 nM (sheet 'Samples'), n = 1.
Assay [17] relates to RIPK3. The settings on record: read-out: apparent Kd, compound concentrations: 100 nM and 1000 nM (sheet 'Samples'), n = 1.
Assay [18] has as its system AGPS. As to conditions: read-out: apparent Kd; compound concentrations: 100 nM and 1000 nM (sheet 'Samples'), CATDS: 9.4477869255485902E-2; n = 1.
Assay [19] deals with CSNK1E. As to conditions: read-out: apparent Kd; compound concentrations: 100 nM and 1000 nM (sheet 'Samples'), CATDS: 9.3377022470402096E-2; n = 1.
In assay [20] the test system is ILK. The settings on record: read-out: apparent Kd; compound concentrations: 100 nM and 1000 nM (sheet 'Samples'), CATDS: 9.8525851125826097E-2; n = 1.
Assay [21] concerns MAPK14. As to conditions: read-out: apparent Kd, compound concentrations: 100 nM and 1000 nM (sheet 'Samples'), n = 1.
Assay [22] deals with MAPKAPK2. The settings on record: read-out: apparent Kd, compound concentrations: 100 nM and 1000 nM (sheet 'Samples'), n = 1.
Assay [23] deals with MDN1. As to conditions: read-out: apparent Kd; compound concentrations: 100 nM and 1000 nM (sheet 'Samples'), CATDS: 9.4286494514119495E-2; n = 1.
Assay [24] relates to TESK2. As to conditions: read-out: apparent Kd; compound concentrations: 100 nM and 1000 nM (sheet 'Samples'), CATDS: 9.9817052034954598E-2; n = 1.
The subject of assay [25] is BCR. The settings on record: read-out: apparent Kd; compound concentrations: 100 nM and 1000 nM (sheet 'Samples'), CATDS: 9.2768545935790703E-2; n = 1.
For assay [26], the system named is CSNK1G1. As to conditions: read-out: apparent Kd; compound concentrations: 100 nM and 1000 nM (sheet 'Samples'), CATDS: 3.1181891791675201E-2; n = 1.
Assay [27] relates to DCTPP1. The settings on record: read-out: apparent Kd; compound concentrations: 100 nM and 1000 nM (sheet 'Samples'), CATDS: 3.3773682420650999E-2; n = 1.
The test system of assay [28] is DDR1. The settings on record: read-out: apparent Kd; compound concentrations: 100 nM and 1000 nM (sheet 'Samples'), CATDS: 4.4560789756538197E-2; n = 1.
In assay [29] the test system is FLT4. As to conditions: read-out: apparent Kd; compound concentrations: 100 nM and 1000 nM (sheet 'Samples'), CATDS: 0.117719858007404; n = 1.
The test system of assay [30] is PDGFRB. The settings on record: read-out: apparent Kd; compound concentrations: 100 nM and 1000 nM (sheet 'Samples'), CATDS: 3.2777041424413303E-2; n = 1.
Assay [31] concerns PIK3CD. As to conditions: read-out: apparent Kd; compound concentrations: 100 nM and 1000 nM (sheet 'Samples'), CATDS: 7.8466162037350698E-2; n = 1.
Assay [32] concerns PIM2. The settings on record: read-out: apparent Kd; compound concentrations: 100 nM and 1000 nM (sheet 'Samples'), CATDS: 3.2827495568097498E-2; n = 1.
In assay [33] the test system is PRKAG1. As to conditions: read-out: apparent Kd; compound concentrations: 100 nM and 1000 nM (sheet 'Samples'), CATDS: 0.117727250561146; n = 1.
In assay [34] the test system is SLK. The settings on record: read-out: apparent Kd; compound concentrations: 100 nM and 1000 nM (sheet 'Samples'), CATDS: 3.3864807637991101E-2; n = 1.
Assay [35] deals with STK10. As to conditions: read-out: apparent Kd; compound concentrations: 100 nM and 1000 nM (sheet 'Samples'), CATDS: 3.2932221087981599E-2; n = 1.
The mark [36] stands for this setting: compound concentrations:100 nM and 1000 nM (sheet 'Samples').

Like-named read-outs stand apart in the source and are kept apart here.

On to `c1ccc(-c2n[nH]cc2-c2ccnc(-c3ccc(CNC4CCOCC4)cc3)c2)nc1` [GW709213X], for which the potency estimated from few doses in assay [1] (setting [36]) was 0.0391 µM; in [2], 1.09 µM; in [3] (setting [36]) it was 1.5 µM; in assay [4] (setting [36]), 1.15 µM; in assay [5], 0.925 µM; in assay [6], 0.195 µM. Besides, the potency estimated from few doses in assay [7] was 0.193 µM; in assay [8] (setting [36]), 0.0126 µM; in [9], 1.33 µM; in [10], 2.41 µM; in assay [11] it was 0.445 µM.

As to `Cl.c1ccc(-c2ccc3c(Nc4ccc5[nH]ncc5c4)ccnc3c2)nc1` [GW440137A], the potency estimated from few doses is 0.766 µM in assay [1] (compound concentrations: 100 nM and 1000 nM (sheet 'Samples'), CATDS: 0.112387102296717); 0.904 µM in [12]; 0.0119 µM in assay [13] (CATDS: 0.67382048852526699); 1.2 µM in [14] (CATDS: 9.7735008507333701E-2); 0.525 µM in assay [15] (CATDS: 0.12802615197662401); 0.0589 µM in assay [16] (CATDS: 0.29852587031983902). The potency estimated from few doses in [17] (CATDS: 9.0295884260328696E-2) was 1.6 µM; in [8] (compound concentrations: 100 nM and 1000 nM (sheet 'Samples'), CATDS: 8.5016049032497404E-2), 2.06 µM.

`CN1CCN(CCCNc2nccc(-c3c(-c4ccc(F)cc4)nn4cc(C(F)(F)F)ccc34)n2)CC1` [GW621581X]: the potency estimated from few doses in [1] (compound concentrations: 100 nM and 1000 nM (sheet 'Samples'), CATDS: 0.17734677143715399) is 0.667 µM; in [18], 2.19 µM; in assay [3] (compound concentrations: 100 nM and 1000 nM (sheet 'Samples'), CATDS: 0.11827296398223) it was 1.33 µM; in [19] it was 2.25 µM; in assay [20], 1.97 µM; in [21] (CATDS: 0.13638952707170801), 1.02 µM. Also, the potency estimated from few doses in [22] (CATDS: 0.13321456142161001) was 1.07 µM; in assay [23] it was 2.2 µM; in assay [24], 1.91 µM.

As to `Cl.c1ccc(-c2ccc3c(Nc4ccc5[nH]ccc5c4)ccnc3c2)nc1` [GW440138A], the potency estimated from few doses in [1] (compound concentrations: 100 nM and 1000 nM (sheet 'Samples'), CATDS: 4.6786491220556801E-2) is 0.481 µM; in assay [13] (CATDS: 8.2353092384730597E-2), 0.119 µM; in assay [14] (CATDS: 4.7719442951788302E-2) it was 0.453 µM; in [25], 0.0942 µM; in [26] it was 2.21 µM; in [27], 1.52 µM. In addition, the potency estimated from few doses in assay [28] was 0.558 µM; in assay [29], 0.0621 µM; in [4] (compound concentrations: 100 nM and 1000 nM (sheet 'Samples'), CATDS: 0.134261211287381), 0.0504 µM; in [21] (CATDS: 3.4656065329692502E-2), 1.36 µM; in assay [22] (CATDS: 3.6359622105698597E-2), 1.13 µM; in assay [30], 1.74 µM. The potency estimated from few doses in assay [31] was 0.131 µM; in assay [32], 1.73 µM; in [33], 0.0621 µM; in assay [15] (CATDS: 0.121628255608471) it was 0.0589 µM; in assay [16] (CATDS: 9.1819090008616905E-2) it was 0.096 µM; in assay [17] (CATDS: 3.5551158882109302E-2), 1.23 µM. For the same molecule, the potency estimated from few doses in [34] is 1.5 µM; in assay [35], 1.7 µM; in [8] (compound concentrations: 100 nM and 1000 nM (sheet 'Samples'), CATDS: 3.3353996137348303E-2), 1.61 µM.
